In PubChem BioAssay (Tox21):
Inconclusive results are not listed. Active and inactive are the calls of the source. The call rests on the fitted dose curve. Non-standard residues stand in square brackets, D forms with d. Residues, ends and D or L forms follow the SMILES beside them. *: point of attachment. Sta = CC(C)C[C@H](N)[C@@H](O)CC(=O)O; Isovaleryl = CC(C)CC(=O)*

Columns and labels:
[1] = biological target: Acetylcholinesterase (Homo sapiens) (UniProt P22303); test: Acetylcholinesterase (AChE) small molecule antagonists: colormetric cell-based qHTS assay (AID 1347395); further: nearly all actives have a fitted effect of over 30% in size
In short: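 Endogenous AChE of human neuroblastoma SH-SY5Y cells was measured with an Ellman-type DTNB/acetylthiocholine mix. Compound pretreatment lasted 30 min at 37 C; substrate reaction ran 90 min at 37 C.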

[2] = biological target: Acetylcholinesterase (Homo sapiens) (UniProt P22303); test: Acetylcholinesterase (AChE) small molecule antagonists: enzyme-based qHTS assay (AID 1347397); settings: Potency: AChE enzyme activity inhibition; outcome: AChE enzyme activity inhibition; further: nearly all actives have a fitted effect of over 55% in size
In short: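 Tox21 library chemicals are tested in qHTS format against recombinant human AChE. The enzyme, dispensed at 50 mU/mL, sits with compound for 30 min at room temperature. A DTNB–acetylthiocholine cocktail follows, and colour is read after 10 min.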

[3] = biological target: Acetylcholinesterase (Homo sapiens) (UniProt P22303); test: Acetylcholinesterase (AChE) small molecule antagonists: fluorescence cell-based qHTS assay (AID 1347398); settings: Potency: AChE activity; outcome: AChE activity; further: nearly all actives have a fitted effect of over 50% in size
In short: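 Cellular AChE inhibition: SH-SY5Y cells treated with test chemical for 30 min at 37 C, then acetylthiocholine hydrolysis followed over 40 min at room temperature via thiocholine-reactive Thiolite Green fluorescence (490/520 nm).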

[4] = biological target: Acetylcholinesterase (Homo sapiens) (UniProt P22303); test: Acetylcholinesterase (AChE) small molecule antagonists: enzyme-based qHTS assay with human liver microsomes (AID 1347399); settings: Potency: qHTS inhibition; outcome: qHTS inhibition; further: nearly all actives have a fitted effect of over 60% in size
In short: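 Recombinant human AChE (50 mU/mL in the enzyme mix) and human liver microsomes (0.25 mg/mL final) were preincubated with compound and NADPH (0.25 mg/mL final) for 30 min at 37 C. Acetylthiocholine/DTNB was then added; thiocholine was read colorimetrically after 10 min at room temperature.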
On the % scale 0 is the no-effect control and ±100 the full control effect.

Sequence of Acetylcholinesterase (Homo sapiens) (P22303 whole entry, looked up): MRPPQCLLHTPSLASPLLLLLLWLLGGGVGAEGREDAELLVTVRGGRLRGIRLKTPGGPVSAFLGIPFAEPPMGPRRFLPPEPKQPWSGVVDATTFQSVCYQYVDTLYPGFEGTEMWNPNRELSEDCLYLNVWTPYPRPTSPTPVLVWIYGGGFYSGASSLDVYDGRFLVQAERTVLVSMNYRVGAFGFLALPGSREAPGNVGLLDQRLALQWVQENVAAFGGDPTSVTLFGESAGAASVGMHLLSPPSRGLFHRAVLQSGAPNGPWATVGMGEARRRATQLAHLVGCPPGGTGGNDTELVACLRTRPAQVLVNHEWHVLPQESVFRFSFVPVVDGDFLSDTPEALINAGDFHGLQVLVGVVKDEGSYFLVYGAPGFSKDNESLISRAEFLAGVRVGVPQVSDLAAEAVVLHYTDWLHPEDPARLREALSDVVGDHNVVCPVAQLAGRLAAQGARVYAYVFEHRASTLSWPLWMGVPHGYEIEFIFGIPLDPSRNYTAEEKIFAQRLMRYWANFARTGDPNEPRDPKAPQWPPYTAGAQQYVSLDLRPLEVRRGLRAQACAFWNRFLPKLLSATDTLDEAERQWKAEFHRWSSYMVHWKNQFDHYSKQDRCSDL

OCCCCCCCCCCCCBr
inactive: Potency [1] | Potency [2] | Potency [3] | Potency [4]

CCCCCSCCCCC
inactive: Potency [1] | Potency [2] | Potency [3] | Potency [4]

CCC1COC(=O)O1 (stereo not given)
inactive: Potency [1] | Potency [2] | Potency [3] | Potency [4]

C[C@]12C[C@H](O)[C@H]3[C@@H](CCC4=CC(=O)CC[C@@]43C)[C@@H]1CC[C@@H]2C(=O)CO
inactive: Potency [1] | Potency [2] | Potency [3] | Potency [4]

CNC(=O)NC
inactive: Potency [1] | Potency [2] | Potency [3] | Potency [4]

CCCCCCCCCCCC(=O)OCC(C)OC(=O)CCCCC(=O)O (stereo not given)
inactive: Potency [1] | Potency [2] | Potency [3] | Potency [4]

C#CCN(C)Cc1ccccc1
inactive: Potency [1] | Potency [2] | Potency [3] | Potency [4]

Nc1nc(Cl)nc2c1ncn2[C@H]1C[C@H](O)[C@@H](CO)O1
inactive: Potency [1] | Potency [2] | Potency [3] | Potency [4]

C=CC(=O)NCOCCCC
inactive: Potency [1] | Potency [2] | Potency [3] | Potency [4]

CCCCN(CCN(CCCC)C(=O)N1CCOCC1)C(=O)N1CCOCC1
inactive: Potency [1] | Potency [2] | Potency [3] | Potency [4]

Fc1ccccc1-c1ccccc1
inactive: Potency [1] | Potency [2] | Potency [3] | Potency [4]

COc1ccc(-c2cc(C(F)F)nn2-c2ccc(S(N)(=O)=O)cc2)cc1F
inactive: Potency [1] | Potency [2] | Potency [3] | Potency [4]

O=C(CN1CCNCC1)NC1CCCCC1
inactive: Potency [1] | Potency [2] | Potency [3] | Potency [4]

C#CCN(C)CCCOc1ccc(Cl)cc1Cl
inactive: Potency [1] | Potency [2] | Potency [3] | Potency [4]

Brc1ccccn1
inactive: Potency [1] | Potency [2] | Potency [3] | Potency [4]

COC(=O)c1cccnc1
inactive: Potency [1] | Potency [2] | Potency [3] | Potency [4]

C[CH2][Ge]([Cl])([CH2]C)[CH2]C
inactive: Potency [1] | Potency [2] | Potency [3] | Potency [4]

Cc1cc(Cc2cc(C)cc(C(C)(C)C)c2O)c(O)c(C(C)(C)C)c1
inactive: Potency [1] | Potency [2] | Potency [3] | Potency [4]

Cc1cc(=O)[nH]c(=O)[nH]1
inactive: Potency [1] | Potency [2] | Potency [3] | Potency [4]

c1ccc2c(c1)Oc1ccccc1S2
inactive: Potency [1] | Potency [2] | Potency [3] | Potency [4]

CCCC[C@H]1CN(CC2CCOCC2)C(=O)OC12CCN(C1(C)CCN(C(=O)c3c(C)ncnc3C)CC1)CC2
inactive: Potency [1] | Potency [2] | Potency [3] | Potency [4]

Cc1cc(O)c(Cl)c(C)c1Cl
inactive: Potency [1] | Potency [2] | Potency [3] | Potency [4]

CN(C)c1ccc(O)c2c1C[C@H]1C[C@H]3[C@H](N(C)C)C(=O)C(C(N)=O)=C(O)[C@@]3(O)C(=O)C1=C2O
inactive: Potency [1] | Potency [2] | Potency [3] | Potency [4]

COCCC(=O)OC
inactive: Potency [1] | Potency [2] | Potency [3] | Potency [4]

O=C(O)c1ccc(C(=O)O)c(C(=O)O)c1
inactive: Potency [1] | Potency [2] | Potency [3] | Potency [4]

O=S1(=O)CCCO1
inactive: Potency [1] | Potency [2] | Potency [3] | Potency [4]

Nc1cc([N+](=O)[O-])ccc1Cl
inactive: Potency [1] | Potency [2] | Potency [3] | Potency [4]

CCC(CO)CO
inactive: Potency [1] | Potency [2] | Potency [3] | Potency [4]

Cc1cccc(N(C)C(=S)Oc2ccc3c(c2)C2CCC3C2)c1 (stereo not given)
inactive: Potency [1] | Potency [2] | Potency [3] | Potency [4]

COC(c1ccccc1)(c1ccccc1)[C@H](Oc1nc(C)cc(C)n1)C(=O)O
inactive: Potency [1] | Potency [2] | Potency [3] | Potency [4]

Nc1ccc(C(=O)O)cc1
inactive: Potency [1] | Potency [2] | Potency [3] | Potency [4]

CCOCOCC
inactive: Potency [1] | Potency [2] | Potency [3] | Potency [4]

C[C@@H]1CN(c2c(F)c(N)c3c(=O)c(C(=O)O)cn(C4CC4)c3c2F)C[C@H](C)N1
inactive: activity, negative = inhibition [1] 1.94% [at 23.6 µM] | activity change, negative = inhibition [2] -2.1% [at 23.6 µM] | activity change, negative = inhibition [3] -0.604% [at 23.8 µM] | activity change, negative = inhibition [4] 0.841% [at 23.6 µM]

Clc1cccc(-c2cc(Cl)cc(Cl)c2)c1
inactive: Potency [1] | Potency [2] | Potency [3] | Potency [4]

Cc1ccc(-c2ccccc2C#N)cc1
inactive: Potency [1] | Potency [2] | Potency [3] | Potency [4]

COc1ccccc1OCC(O)COC(N)=O (stereo not given)
inactive: Potency [1] | Potency [2] | Potency [3] | Potency [4]

CC(=O)CC/C=C(\C)CC/C=C(\C)CC/C=C(\C)CCC=C(C)C
inactive: Potency [1] | Potency [2] | Potency [3] | Potency [4]

c1ccc2c(c1)[nH]c1ccccc12
inactive: Potency [1] | Potency [2] | Potency [3] | Potency [4]

CCCCCCCCSCCO
inactive: Potency [1] | Potency [2] | Potency [3] | Potency [4]

CC[C@H]1OC(=O)[C@H](C)[C@@H](O[C@H]2C[C@@](C)(OC)[C@@H](O)[C@H](C)O2)[C@H](C)[C@@H](O[C@@H]2O[C@H](C)C[C@H](N(C)C)[C@H]2O)[C@](C)(O)C[C@@H](C)C(=O)[C@H](C)[C@@H](O)[C@]1(C)O
inactive: Potency [1] | Potency [2] | Potency [3] | Potency [4]

CCCc1ccc(OCC(=O)N2CCN(C(=O)COc3ccc(CCC)cc3OC)CC2)c(OC)c1
inactive: Potency [1] | Potency [2] | Potency [3] | Potency [4]

O=C(O)c1cc(Br)c(O)c(Br)c1
inactive: Potency [1] | Potency [2] | Potency [3] | Potency [4]

CCCOc1ccc(S(=O)(=O)N2CCN(CC)CC2)cc1-c1nc2c(CC)n(Cc3ccccn3)nc2c(=O)[nH]1
inactive: Potency [1] | Potency [2] | Potency [3] | Potency [4]

SCCc1cnccn1
inactive: Potency [1] | Potency [2] | Potency [3] | Potency [4]

C=CCCCCCCCC
inactive: Potency [1] | Potency [2] | Potency [3] | Potency [4]

CCC(=O)O[C@H]1[C@H](O[C@@H]2[C@@H](C)[C@H](O[C@H]3C[C@@](C)(OC)[C@@H](O)[C@H](C)O3)[C@@H](C)C(=O)O[C@H](CC)[C@@](C)(O)[C@H](O)[C@@H](C)C(=O)[C@H](C)C[C@@]2(C)O)O[C@H](C)C[C@@H]1N(C)C
inactive: Potency [1] | Potency [2] | Potency [3] | Potency [4]

CC(=O)/C=C/c1ccco1
inactive: Potency [1] | Potency [2] | Potency [3] | Potency [4]

O=C(O)CCCCCCCC(=O)O
inactive: Potency [1] | Potency [2] | Potency [3] | Potency [4]

CCCCCCCCCCCCCCCC(=O)OC
inactive: activity, negative = inhibition [1] 2.77% [at 23.6 µM] | activity change, negative = inhibition [2] -0.557% [at 23.6 µM] | activity change, negative = inhibition [3] 2.99% [at 23.8 µM] | activity change, negative = inhibition [4] 0.243% [at 23.6 µM]

CC(C)CC(=O)N[C@H](C(=O)N[C@H](C(=O)N[C@@H](CC(C)C)[C@@H](O)CC(=O)N[C@@H](C)C(=O)N[C@@H](CC(C)C)[C@@H](O)CC(=O)O)C(C)C)C(C)C (Isovaleryl-VV[Sta]A[Sta]-OH)
inactive: Potency [1] | Potency [2] | Potency [3] | Potency [4]

c1cnccn1
inactive: Potency [1] | Potency [2] | Potency [3] | Potency [4]

Cc1ccc2c(c1)C(=O)c1ccccc1C2=O
inactive: Potency [1] | Potency [2] | Potency [3] | Potency [4]

FC(F)(F)c1ccccc1Cl
inactive: Potency [1] | Potency [2] | Potency [3] | Potency [4]

CCCCCCCCCCCC(=O)N(C)CC(=O)O
inactive: Potency [1] | Potency [2] | Potency [3] | Potency [4]

Cc1cc(F)ccc1-c1cc(N2CC[C@@H](O)[C@H]2CO)ncc1N(C)C(=O)C(C)(C)c1cc(C(F)(F)F)cc(C(F)(F)F)c1
inactive: Potency [1] | Potency [2] | Potency [3] | Potency [4]

COC1=CC(=O)C[C@@H](C)[C@]12Oc1c(Cl)c(OC)cc(OC)c1C2=O
inactive: Potency [1] | Potency [2] | Potency [3] | Potency [4]

CC1(C)CC(O)CC(C)(C)N1
inactive: Potency [1] | Potency [2] | Potency [3] | Potency [4]

CC(C)=CCCC(C)CCOC=O (stereo not given)
inactive: Potency [1] | Potency [2] | Potency [3] | Potency [4]

O=C(NC(Cc1cc(=O)[nH]c2ccccc12)C(=O)O)c1ccc(Cl)cc1 (stereo not given)
inactive: Potency [1] | Potency [2] | Potency [3] | Potency [4]

C=C(C)[C@@H]1CCC2=CC(=O)C[C@@H](C)[C@]2(C)C1
inactive: Potency [1] | Potency [2] | Potency [3] | Potency [4]
